From PubChem BioAssay AID1159580 (chemical genetic matrix, 2015)
In all, about 5,500 compounds went through this assay and about 2,000 (36%) were called active. Not shown: some 18% with an inconclusive outcome. Rule as the data show it: active = normalized growth mostly below about 0.91 (no sharp cut-off); inconclusive = no clear call, values can overlap the other calls; inactive = mostly above about 0.92. This is one part of the list.

Experiment: chemical genetic growth profiling, strain panel (AID 1159580);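 also: tested at 20 µM; growth read once vehicle control cultures reached saturation at 30 °C; 1 = growth at the plate median or of vehicle wells; lower values mean less growth of the strain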
Details: S. cerevisiae deletion strains, growth OD

Measured: normalized growth

O=C(Nc1ccc(Cl)cc1Cl)c1cnccc1C(F)(F)F
inactive: locus YAR019C, strain CDC15, stronger effect = lower value 0.978 | locus YBL105C, strain PKC1, stronger effect = lower value 0.976 | locus YBR135W, strain CKS1, stronger effect = lower value 0.981 | locus YBR136W, strain MEC1, stronger effect = lower value 0.971 | locus YBR160W, strain CDC28, stronger effect = lower value 0.974 | locus YDL017W, strain CDC7, stronger effect = lower value 0.984 | locus YDL028C, strain MPS1, stronger effect = lower value 0.976 | locus YDL101C, strain DUN1, stronger effect = lower value 0.964 | locus YDL108W, strain KIN28, stronger effect = lower value 0.97 | locus YDL132W, strain cdc53, stronger effect = lower value 0.972 | locus YDL214C, strain PRR2, stronger effect = lower value 0.987 | locus YDR052C, strain DBF4, stronger effect = lower value 0.977 | locus YDR054C, strain cdc34, stronger effect = lower value 0.977 | locus YDR226W, strain ADK1, stronger effect = lower value 0.976 | locus YDR477W, strain SNF1, stronger effect = lower value 0.981 | locus YER123W, strain YCK3, stronger effect = lower value 0.958 | locus YER133W, strain GLC7, stronger effect = lower value 0.976 | locus YFL009W, strain cdc4, stronger effect = lower value 0.971 | locus YFL029C, strain CAK1, stronger effect = lower value 0.975 | locus YFR003C, strain YPI1, stronger effect = lower value 0.977 | locus YFR019W, strain FAB1, stronger effect = lower value 0.98 | locus YFR028C, strain CDC14, stronger effect = lower value 0.97 | locus YGR040W, strain KSS1, stronger effect = lower value 0.977 | locus YGR052W, strain FMP48, stronger effect = lower value 1.13 | locus YGR092W, strain DBF2, stronger effect = lower value 0.998 | locus YHR030C, strain SLT2, stronger effect = lower value 1.15 | locus YHR079C, strain IRE1, stronger effect = lower value 1.09 | locus YHR082C, strain KSP1, stronger effect = lower value 1.11 | locus YHR205W, strain SCH9, stronger effect = lower value 0.974 | locus YIL147C, strain SLN1, stronger effect = lower value 0.971 | locus YJL095W, strain BCK1, stronger effect = lower value 1.14 | locus YJL128C, strain PBS2, stronger effect = lower value 0.935 | locus YJL157C, strain FAR1, stronger effect = lower value 0.973 | locus YJR016C, strain ILV3, stronger effect = lower value 0.976 | locus YJR066W, strain TOR1 (second series), stronger effect = lower value 1 | locus YJR066W, strain TOR1, stronger effect = lower value 1.12 | locus YKL048C, strain ELM1, stronger effect = lower value 0.974 | locus YKL067W, strain YNK1, stronger effect = lower value 0.981 | locus YKL101W, strain HSL1, stronger effect = lower value 0.986 | locus YKL193C, strain SDS22, stronger effect = lower value 0.967 | locus YKL203C, strain TOR2, stronger effect = lower value 1.05 | locus YLR113W, strain HOG1, stronger effect = lower value 1.05 | locus YLR133W, strain CKI1, stronger effect = lower value 0.988 | locus YLR403W, strain SFP1, stronger effect = lower value 0.967 | locus YML070W, strain DAK1, stronger effect = lower value 0.98 | locus YMR001C, strain CDC5, stronger effect = lower value 0.972 | locus YMR205C, strain PFK2 (second series), stronger effect = lower value 0.993 | locus YMR277W, strain FCP1, stronger effect = lower value 0.962 | locus YNL006W, strain LST8, stronger effect = lower value 0.973 | locus YNL020C, strain ARK1, stronger effect = lower value 0.989 | locus YNL161W, strain CBK1, stronger effect = lower value 0.974 | locus YNL183C, strain NPR1, stronger effect = lower value 1.1 | locus YNL207W, strain RIO2, stronger effect = lower value 0.976 | locus YNL222W, strain SSU72, stronger effect = lower value 0.976 | locus YNL307C, strain MCK1 (second series), stronger effect = lower value 0.988 | locus YOL078W, strain AVO1, stronger effect = lower value 0.975 | locus YOL136C, strain PFK27, stronger effect = lower value 0.982 | locus YOR061W, strain CKA2, stronger effect = lower value 0.99 | locus YOR119C, strain RIO1, stronger effect = lower value 1.01 | locus YOR231W, strain MKK1, stronger effect = lower value 1.1 | locus YOR329C, strain SCD5, stronger effect = lower value 0.975 | locus YPL031C, strain PHO85, stronger effect = lower value 0.977 | locus YPL153C, strain RAD53, stronger effect = lower value 0.99 | locus YPL204W, strain HRR25, stronger effect = lower value 0.976 | locus YPL209C, strain IPL1, stronger effect = lower value 0.967 | locus YPL256C, strain CLN2, stronger effect = lower value 1.07 | locus YPR025C, strain CCL1, stronger effect = lower value 0.976 | locus YPR106W, strain ISR1, stronger effect = lower value 0.972 | locus YPR111W, strain DBF20, stronger effect = lower value 0.974 | strain NNK1, stronger effect = lower value 0.971 | strain TSCII, stronger effect = lower value 0.972
